Results taken from PubChem BioAssay (Tox21).
Results filed as inconclusive are left out. The source made the active and inactive calls. Unless noted, calls come from the whole dose curve; as a rule, active = well fitted curve in the direction sought with a large enough effect in the repeat runs; inconclusive = weak or mixed curves; inactive = no such curve, though single readings can be large; an effect the other way counts as inactive or inconclusive.

Tests used:
[1] = molecular target: Retinoic acid receptor RXR-alpha (Homo sapiens) (UniProt P19793); test: qHTS assay to identify small molecule agonists of the RXR signaling pathway (AID 1159527; calls by dose curve; note: nearly all actives have a fitted effect of over 35% in size; note: potency is the fitted concentration of half-maximal effect)
Chain of Retinoic acid receptor RXR-alpha (Homo sapiens) (P19793 whole entry, looked up): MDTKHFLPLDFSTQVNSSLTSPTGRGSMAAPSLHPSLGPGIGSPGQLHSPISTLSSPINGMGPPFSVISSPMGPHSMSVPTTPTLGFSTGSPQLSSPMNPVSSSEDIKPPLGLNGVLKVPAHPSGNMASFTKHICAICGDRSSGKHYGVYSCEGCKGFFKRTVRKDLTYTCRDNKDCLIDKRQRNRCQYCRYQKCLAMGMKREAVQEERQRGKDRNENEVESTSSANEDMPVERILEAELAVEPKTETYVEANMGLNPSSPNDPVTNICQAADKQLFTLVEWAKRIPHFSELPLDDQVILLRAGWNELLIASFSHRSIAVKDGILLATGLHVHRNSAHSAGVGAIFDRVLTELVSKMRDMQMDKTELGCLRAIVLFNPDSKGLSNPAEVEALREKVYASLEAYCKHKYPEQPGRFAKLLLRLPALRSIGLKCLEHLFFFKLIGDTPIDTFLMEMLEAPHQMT
Method in brief: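 Cells plated at 2,000/well, rested 5 hr at 37 C, pin-dosed with DMSO compound solutions, incubated 16 hr, then loaded with B/G FRET substrate for 2 hr at RT before dual-emission fluorescence reading.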

[2] = qHTS assay to identify small molecule agonists of the RXR signaling pathway - cell viability counter screen (AID 1159529);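 note: HEK 293T cells carrying an RXR-alpha UAS beta-lactamase reporter; series mostly up to about 77 µM; nearly all actives have a fitted effect of over 50% in size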
Method in brief: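 Steps: seed RXR-alpha-UAS-bla HEK 293T cells in assay medium containing 2% charcoal-stripped FBS; incubate 5 hr; add compounds in DMSO; incubate 16 hr at 37 C; after the bla read, add CellTiter-Glo and read luminescence at 30 min.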

[3] = qHTS assay to identify small molecule antagonists of the retinoid acid receptor (RAR) signaling pathway - cell viability counter screen (AID 1159551); note: nearly all actives have a fitted effect of over 35% in size
Method in brief: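 In this counter screen, the RARE-luciferase line C3RL4 was exposed for 6 h at 37 C and 5% CO2 to compounds with retinol at 1 uM final. Cellular ATP, read by luminescence, served as the viability measure.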

[4] = qHTS assay to identify small molecule antagonists of the estrogen related receptor (ERR) signaling pathway - cell viability counter screen (AID 1224818); note: series mostly up to about 46 µM
Method in brief: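 Viability of ERR cells, CellTiter-Fluor fluorescence; 17.5 h compound exposure at 37 C, DMSO vehicle; 30 min reagent incubation at 37 C/5% CO2.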

[5] = qHTS assay to identify small molecule antagonists of the estrogen related receptor signaling pathway with the pleiotropic PPARgamma coactivator (PGC) cell viability counter screen (AID 1224822; note: series mostly up to about 46 µM)
Method in brief: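 17.5 h compound treatment of PGC/ERR cells at 37 C; readout CellTiter-Fluor fluorescence; run alongside the PGC/ERR antagonist screen to flag cytotoxic compounds.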

[6] = qHTS assay to identify small molecule antagonists of the estrogen related receptor (ERR) signaling pathway (AID 1224819;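 note: luminescence from an ERR-driven luciferase reporter measured with One-Glo reagent; series mostly up to about 46 µM; nearly all actives have a fitted effect of over 50% in size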)
Method in brief: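 Seed ERR cells 2,000/well; rest 6 h at 37 C/5% CO2; pin compounds in DMSO; incubate 18 h at 37 C; add One-Glo; wait 30 min at room temperature; measure luminescence.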

[7] = qHTS assay to identify small molecule agonists of the estrogen related receptor (ERR) signaling pathway (AID 1224820)
Method in brief: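 An ERR cell line provided by NTP was seeded at 2,000 cells per well and allowed to settle for 6 h before compounds in DMSO were added. After 18 h at 37 C, luciferase activity was measured by One-Glo luminescence.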

[8] = system: estrogen-related receptor alpha (ERRalpha) with PGC-1alpha coactivator, human; test: qHTS assay to identify small molecule antagonists of the estrogen related receptor signaling pathway with the pleiotropic PPARgamma coactivator (PGC) (AID 1224821; calls by dose curve;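 note: series mostly up to about 46 µM; lower luminescence signal means antagonism of PGC/ERR signalling; nearly all actives have a fitted effect of over 50% in size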)
Method in brief: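 A PGC/ERR cell line supplied by NTP is seeded, allowed 6 h at 37 C, and treated with test compounds in DMSO for 18 h. Signal is then measured as luciferase luminescence using One-Glo.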

[9] = qHTS assay to identify small molecule agonists of the retinoic acid receptor (RAR) signaling pathway (AID 1159553)
Method in brief: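 In this cell-based screen, 1,000 C3RL4 cells per well were cultured overnight, dosed with test chemicals in DMSO for 6 hr, and assessed for RARE luciferase luminescence.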

[10] = qHTS assay to identify small molecule antagonists of the retinoic acid receptor (RAR) signaling pathway (AID 1159552; note: nearly all actives have a fitted effect of over 50% in size)
Method in brief: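 Retinol at 1 uM final stimulated RARE-luciferase expression in C3RL4 cells exposed to test compounds for 6 hr at 37 C. Reduced luminescence, read 30 min after detection reagent, indicated pathway antagonism.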
% is set by controls: 0 for no effect and ±100 for the full control effect.

N[C@@H](COP(=O)(O)O)C(=O)O
inactive: activation [1] 7.83% [at 15.8 µM] | activity change, negative = cytotoxicity [2] 11.4% [at 15.8 µM] | activity change, negative = cytotoxicity [3] -0.284% [at 19 µM] | outcome [4] | outcome [5]

C[C@@H](O)[C@H]1C(=O)N2C(C(=O)O)=C(SCCN=CN)C[C@H]12
inactive: Potency [1] | outcome [2] | outcome [3] | outcome [4] | outcome [6] | outcome [7] | outcome [8] | outcome [5]

Cc1ccccc1C(=O)Nc1ccc(C(=O)N2CCCC(N(C)C)c3ccccc32)cc1 (stereo not drawn)
inactive: Potency [1] | outcome [2] | outcome [3] | Potency [9]

COc1ccc(S(=O)(=O)N2c3ccc(Cl)cc3[C@@](O)(c3ccccc3Cl)[C@H]2C(=O)N2CCC[C@@H]2C(N)=O)cc1OC
inactive: Potency [1] | outcome [2] | outcome [3] | Potency [9]

O=Cc1ccc(Cl)c(Cl)c1
inactive: Potency [1] | outcome [2] | outcome [3] | Potency [9]

CC(=C(CCOC(=O)C(C)C)SSC(CCOC(=O)C(C)C)=C(C)N(C=O)Cc1cnc(C)nc1N)N(C=O)Cc1cnc(C)nc1N
inactive: Potency [1] | outcome [2] | outcome [3] | Potency [9]

CCCCOC(=O)c1ccccc1
inactive: Potency [1] | outcome [2] | outcome [3] | outcome [10] | Potency [9]

COC(=O)[C@@H]1[C@H]2C[C@H]3c4[nH]c5ccccc5c4CCN3C[C@@H]2CC[C@@H]1O
inactive: Potency [1] | outcome [2] | outcome [3] | outcome [4] | outcome [6] | outcome [8] | outcome [5]

CCCN1C[C@H](CSC)C[C@@H]2c3cccc4[nH]cc(c34)C[C@H]21
inactive: Potency [1] | outcome [2] | outcome [3] | outcome [4] | outcome [5]

CCCC/C=C/C=C\C=O
inactive: Potency [1] | outcome [2] | outcome [3] | Potency [9]

Nc1nnc(-c2cccc(Cl)c2Cl)c(N)n1
inactive: Potency [1] | outcome [2] | outcome [3] | outcome [4] | outcome [5]

C[C@H](N)[C@H](O)c1cccc(O)c1
inactive: Potency [1] | outcome [2] | outcome [3] | Potency [9]

CC(C)CC(=O)O
active: Potency [1] 10.7 µM
inactive: outcome [2] | outcome [3] | Potency [9]

CC1(CO)CN(c2ccccc2)NC1=O (stereo not drawn)
inactive: Potency [1] | outcome [2] | outcome [3] | outcome [10] | Potency [9]

O=C(CCNNC(=O)c1ccncc1)NCc1ccccc1
inactive: Potency [1] | outcome [2] | outcome [3] | outcome [4] | outcome [5]

Cc1cccc(C)c1OCC(C)N (stereo not drawn)
inactive: Potency [1] | outcome [2] | outcome [3] | outcome [4] | outcome [6] | outcome [7] | outcome [8] | outcome [5]

CCOC(=O)c1ncn2c1CN(C)C(=O)c1cc(F)ccc1-2
inactive: Potency [1] | outcome [2] | outcome [3] | outcome [4] | outcome [5]

Brc1ccc(-c2ccccc2)cc1
inactive: Potency [1] | outcome [2] | outcome [3] | Potency [9]

CC(=O)CCCCn1c(=O)c2c(ncn2C)n(C)c1=O
inactive: Potency [1] | outcome [2] | outcome [3] | outcome [4] | outcome [6] | outcome [7] | outcome [8] | outcome [5]

COc1ccc2c(c1OC)C(=O)O[C@@H]2[C@H]1c2c(cc3c(c2OC)OCO3)CCN1C
inactive: Potency [1] | outcome [2] | outcome [3] | outcome [10] | outcome [6] | outcome [7] | outcome [8]

Nc1ccc([N+](=O)[O-])c(N)c1
inactive: Potency [1] | outcome [2] | outcome [3] | outcome [10] | Potency [9]

CCN1CCc2nc(N)oc2CC1
inactive: Potency [1] | outcome [2] | outcome [3] | outcome [4] | outcome [5]

CCN(C)C(=O)Oc1cccc([C@H](C)N(C)C)c1
inactive: Potency [1] | outcome [2] | outcome [3] | Potency [9]

COc1ccc(C2CNC(=O)C2)cc1OC1CCCC1 (stereo not drawn)
inactive: Potency [1] | outcome [2] | outcome [3] | outcome [4] | outcome [6] | outcome [7] | outcome [8] | outcome [5]

CC(C)C[C@H](NC(=O)CNC(=O)[C@H](Cc1ccc(O)cc1)NC(=O)[C@H](CO)NC(=O)[C@H](Cc1c[nH]c2ccccc12)NC(=O)[C@H](Cc1cnc[nH]1)NC(=O)[C@@H]1CCC(=O)N1)C(=O)N[C@@H](CCCN=C(N)N)C(=O)N1CCC[C@H]1C(=O)NCC(N)=O (stereo in doubt)
inactive: Potency [1] | outcome [2] | outcome [3] | Potency [9]

NCCS
inactive: Potency [1] | outcome [3] | outcome [4] | outcome [6] | outcome [7] | outcome [8] | outcome [5]

CCOC(=O)c1ccc(OC(=O)CCCCCN=C(N)N)cc1
inactive: Potency [1] | outcome [3] | outcome [10]

CN(C)c1ccc(C=O)cc1
inactive: Potency [1] | outcome [3]

Cc1ccccc1N=O
inactive: Potency [1] | outcome [3] | Potency [9]

CCc1ccc(C=O)cc1
inactive: Potency [1] | outcome [3]

CC(C)C(=O)OCc1cccc(OC(=O)[C@@H]2N3C(=O)[C@@H](NC(=O)Cc4ccccc4)[C@H]3SC2(C)C)c1
inactive: Potency [1] | outcome [3] | outcome [10]

CC1=CCC(C(C)C)=CC1
inactive: Potency [1] | outcome [3]

CCC(C=O)CC
inactive: Potency [1] | outcome [3]

C=Cc1ccccn1
inactive: Potency [1] | outcome [3] | Potency [9]
